In PubChem BioAssay AID1159580 (chemical genetic matrix, 2015):
The campaign covered roughly 5,500 compounds. About 2,000 (36%) were called active. About 18% were inconclusive and are not listed. Rule as the data show it: active = normalized growth mostly below about 0.91 (no sharp cut-off); inconclusive = no clear call, values can overlap the other calls; inactive = mostly above about 0.92. The list shows a part of the results.

Experiment: chemical genetic growth profiling, strain panel (AID 1159580);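 also: tested at 20 µM; growth read once vehicle control cultures reached saturation at 30 °C; 1 = growth at the plate median or of vehicle wells; lower values mean less growth of the strain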
Conditions: growth OD
[1] = S. cerevisiae deletion strains, locus YAL013W, strain DEP1, stronger effect = lower value
[2] = S. cerevisiae deletion strains, locus YBR229C, strain ROT2, stronger effect = lower value
[3] = S. cerevisiae deletion strains, locus YDL101C, strain DUN1, stronger effect = lower value
[4] = S. cerevisiae deletion strains, locus YDL134C, strain PPH21, stronger effect = lower value
[5] = S. cerevisiae deletion strains, locus YDR150W, strain NUM1, stronger effect = lower value
[6] = S. cerevisiae deletion strains, locus YEL061C, strain CIN8, stronger effect = lower value
[7] = S. cerevisiae deletion strains, locus YGR078C, strain PAC10, stronger effect = lower value
[8] = S. cerevisiae deletion strains, locus YGR229C, strain SMI1, stronger effect = lower value
[9] = S. cerevisiae deletion strains, locus YHR030C, strain SLT2, stronger effect = lower value
[10] = S. cerevisiae deletion strains, locus YHR087W, strain rtc3, stronger effect = lower value
[11] = S. cerevisiae deletion strains, locus YJR043C, strain POL32, stronger effect = lower value
[12] = S. cerevisiae deletion strains, locus YJR075W, strain HOC1, stronger effect = lower value
[13] = S. cerevisiae deletion strains, locus YKL190W, strain CNB1, stronger effect = lower value
[14] = S. cerevisiae deletion strains, locus YLR039C, strain RIC1, stronger effect = lower value
[15] = S. cerevisiae deletion strains, locus YLR058C, strain SHM2 (second series), stronger effect = lower value
[16] = S. cerevisiae deletion strains, locus YLR085C, strain ARP6, stronger effect = lower value
[17] = S. cerevisiae deletion strains, locus YLR262C, strain YPT6, stronger effect = lower value
[18] = S. cerevisiae deletion strains, locus YML094W, strain GIM5, stronger effect = lower value
[19] = S. cerevisiae deletion strains, locus YMR219W, strain ESC1, stronger effect = lower value
[20] = S. cerevisiae deletion strains, locus YMR263W, strain SAP30, stronger effect = lower value
[21] = S. cerevisiae deletion strains, locus YMR307W, strain GAS1, stronger effect = lower value
[22] = S. cerevisiae deletion strains, locus YNL153C, strain GIM3, stronger effect = lower value
[23] = S. cerevisiae deletion strains, locus YNL298W, strain CLA4 (second series), stronger effect = lower value
[24] = S. cerevisiae deletion strains, locus YNL322C, strain KRE1, stronger effect = lower value
[25] = S. cerevisiae deletion strains, locus YNR030W, strain Alg12, stronger effect = lower value
[26] = S. cerevisiae deletion strains, locus YPL055C, strain LGE1, stronger effect = lower value
[27] = S. cerevisiae deletion strains, locus YPL241C, strain CIN2, stronger effect = lower value
[28] = S. cerevisiae deletion strains, locus YPR135W, strain CTF4, stronger effect = lower value
[29] = S. cerevisiae deletion strains, locus YAL040C, strain CLN3, stronger effect = lower value
[30] = S. cerevisiae deletion strains, locus YCL061C, strain MRC1 (second series), stronger effect = lower value
[31] = S. cerevisiae deletion strains, locus YDR363W, strain ESC2, stronger effect = lower value
[32] = S. cerevisiae deletion strains, locus YER002W, strain NOP16, stronger effect = lower value
[33] = S. cerevisiae deletion strains, locus YNL175C, strain NOP13, stronger effect = lower value
[34] = S. cerevisiae deletion strains, locus YNL197C, strain WHI3, stronger effect = lower value
[35] = S. cerevisiae deletion strains, locus YNL224C, strain SQS1, stronger effect = lower value
[36] = S. cerevisiae deletion strains, locus YOR083W, strain WHI5 (second series), stronger effect = lower value

Measured: normalized growth

COc1ccccc1N1CCN(C(=O)c2cccs2)CC1
inactive: [1] 0.998 | [2] 1.01 | [3] 0.991 | [4] 0.959 | [5] 1.04 | [6] 1.01 | [7] 1 | [8] 0.993 | [9] 0.963 | [10] 0.985 | [11] 1.01 | [12] 1.03 | [13] 0.99 | [14] 1.01 | [15] 0.984 | [16] 0.889 | [17] 1.13 | [18] 0.972 | [19] 0.988 | [20] 1.02 | [21] 0.849 | [22] 1.04 | [23] 0.981 | [24] 0.993 | [25] 0.957 | [26] 0.99 | [27] 0.957 | [28] 1.1 | S. cerevisiae strains, strain wild type, stronger effect = lower value 0.993

O=C(NC1CCCCC1)N1CCN(c2ncccc2C(F)(F)F)CC1
inactive: [1] 1.01 | [2] 0.994 | S. cerevisiae deletion strains, locus YCL061C, strain MRC1, stronger effect = lower value 0.984 | [3] 0.998 | [4] 0.982 | [5] 0.978 | [6] 0.998 | [7] 1 | [9] 0.994 | [10] 1.01 | [11] 0.979 | [12] 0.99 | [13] 0.989 | [14] 1.01 | [15] 0.987 | [16] 0.996 | [17] 0.993 | [18] 1.01 | [19] 0.991 | [20] 0.988 | [21] 0.851 | S. cerevisiae deletion strains, locus YNL128W, strain TEP1, stronger effect = lower value 0.986 | [22] 0.988 | [23] 0.986 | [24] 1 | [25] 1 | S. cerevisiae deletion strains, locus YOL006C, strain TOP1, stronger effect = lower value 0.966 | [26] 1.01 | [27] 0.985 | [28] 1.01

COc1ccccc1N1CCN(CCN(C(=O)c2ccc(I)cc2)c2ccccn2)CC1
inactive: [29] 0.976 | [30] 0.988 | [31] 0.943 | [32] 1.01 | [8] 0.984 | [33] 0.983 | [34] 0.996 | [35] 0.987 | [24] 0.977 | [36] 0.997 | [26] 0.964 | [27] 0.995

COc1ccccc1N1CCN(CCCCN2C(=O)c3ccccc3C2=O)CC1
inactive: [1] 1 | [29] 0.99 | [30] 0.995 | [31] 0.963 | [32] 1.01 | [7] 0.985 | [8] 1.02 | [12] 0.993 | [20] 1 | [22] 0.99 | [33] 0.979 | [34] 0.981 | [35] 1 | [36] 0.985 | [26] 0.971 | [27] 1

COc1ccccc1N1CCN(C(=O)C(C)c2ccc(CC(C)C)cc2)CC1 (stereo not drawn)
active: [9] 0.802 | S. cerevisiae deletion strains, locus YLR113W, strain HOG1, stronger effect = lower value 0.829
inactive: S. cerevisiae deletion strains, locus YAR019C, strain CDC15, stronger effect = lower value 0.978 | S. cerevisiae deletion strains, locus YBL105C, strain PKC1, stronger effect = lower value 0.983 | S. cerevisiae deletion strains, locus YBR135W, strain CKS1, stronger effect = lower value 0.978 | S. cerevisiae deletion strains, locus YBR136W, strain MEC1, stronger effect = lower value 0.984 | S. cerevisiae deletion strains, locus YBR160W, strain CDC28, stronger effect = lower value 0.975 | S. cerevisiae deletion strains, locus YDL017W, strain CDC7, stronger effect = lower value 0.981 | S. cerevisiae deletion strains, locus YDL028C, strain MPS1, stronger effect = lower value 0.97 | [3] 0.974 | S. cerevisiae deletion strains, locus YDL108W, strain KIN28, stronger effect = lower value 0.968 | S. cerevisiae deletion strains, locus YDL132W, strain cdc53, stronger effect = lower value 0.988 | S. cerevisiae deletion strains, locus YDL214C, strain PRR2, stronger effect = lower value 0.932 | S. cerevisiae deletion strains, locus YDR052C, strain DBF4, stronger effect = lower value 0.99 | S. cerevisiae deletion strains, locus YDR054C, strain cdc34, stronger effect = lower value 0.975 | S. cerevisiae deletion strains, locus YDR226W, strain ADK1, stronger effect = lower value 0.966 | S. cerevisiae deletion strains, locus YDR477W, strain SNF1, stronger effect = lower value 0.921 | S. cerevisiae deletion strains, locus YER123W, strain YCK3, stronger effect = lower value 0.923 | S. cerevisiae deletion strains, locus YER133W, strain GLC7, stronger effect = lower value 0.954 | S. cerevisiae deletion strains, locus YFL009W, strain cdc4, stronger effect = lower value 0.967 | S. cerevisiae deletion strains, locus YFL029C, strain CAK1, stronger effect = lower value 0.977 | S. cerevisiae deletion strains, locus YFR003C, strain YPI1, stronger effect = lower value 0.983 | S. cerevisiae deletion strains, locus YFR019W, strain FAB1, stronger effect = lower value 0.947 | S. cerevisiae deletion strains, locus YFR028C, strain CDC14, stronger effect = lower value 0.986 | S. cerevisiae deletion strains, locus YGR040W, strain KSS1, stronger effect = lower value 0.936 | S. cerevisiae deletion strains, locus YGR052W, strain FMP48, stronger effect = lower value 0.944 | S. cerevisiae deletion strains, locus YGR092W, strain DBF2, stronger effect = lower value 0.938 | S. cerevisiae deletion strains, locus YHR079C, strain IRE1, stronger effect = lower value 0.93 | S. cerevisiae deletion strains, locus YHR082C, strain KSP1, stronger effect = lower value 0.939 | S. cerevisiae deletion strains, locus YHR205W, strain SCH9, stronger effect = lower value 0.861 | S. cerevisiae deletion strains, locus YIL147C, strain SLN1, stronger effect = lower value 0.981 | S. cerevisiae deletion strains, locus YJL095W, strain BCK1, stronger effect = lower value 0.91 | S. cerevisiae deletion strains, locus YJL128C, strain PBS2, stronger effect = lower value 0.977 | S. cerevisiae deletion strains, locus YJL157C, strain FAR1, stronger effect = lower value 0.968 | S. cerevisiae deletion strains, locus YJR016C, strain ILV3, stronger effect = lower value 0.983 | S. cerevisiae deletion strains, locus YJR066W, strain TOR1 (second series), stronger effect = lower value 0.946 | S. cerevisiae deletion strains, locus YJR066W, strain TOR1, stronger effect = lower value 0.873 | S. cerevisiae deletion strains, locus YKL048C, strain ELM1, stronger effect = lower value 0.978 | S. cerevisiae deletion strains, locus YKL067W, strain YNK1, stronger effect = lower value 0.933 | S. cerevisiae deletion strains, locus YKL101W, strain HSL1, stronger effect = lower value 0.926 | S. cerevisiae deletion strains, locus YKL193C, strain SDS22, stronger effect = lower value 0.976 | S. cerevisiae deletion strains, locus YKL203C, strain TOR2, stronger effect = lower value 1.01 | S. cerevisiae deletion strains, locus YLR133W, strain CKI1, stronger effect = lower value 0.943 | S. cerevisiae deletion strains, locus YLR403W, strain SFP1, stronger effect = lower value 0.95 | S. cerevisiae deletion strains, locus YML070W, strain DAK1, stronger effect = lower value 0.933 | S. cerevisiae deletion strains, locus YMR001C, strain CDC5, stronger effect = lower value 0.972 | S. cerevisiae deletion strains, locus YMR205C, strain PFK2 (second series), stronger effect = lower value 0.945 | S. cerevisiae deletion strains, locus YMR277W, strain FCP1, stronger effect = lower value 0.966 | S. cerevisiae deletion strains, locus YNL006W, strain LST8, stronger effect = lower value 0.964 | S. cerevisiae deletion strains, locus YNL020C, strain ARK1, stronger effect = lower value 0.942 | S. cerevisiae deletion strains, locus YNL161W, strain CBK1, stronger effect = lower value 0.981 | S. cerevisiae deletion strains, locus YNL183C, strain NPR1, stronger effect = lower value 0.963 | S. cerevisiae deletion strains, locus YNL207W, strain RIO2, stronger effect = lower value 0.983 | S. cerevisiae deletion strains, locus YNL222W, strain SSU72, stronger effect = lower value 0.969 | S. cerevisiae deletion strains, locus YNL307C, strain MCK1 (second series), stronger effect = lower value 0.924 | S. cerevisiae deletion strains, locus YOL078W, strain AVO1, stronger effect = lower value 0.977 | S. cerevisiae deletion strains, locus YOL136C, strain PFK27, stronger effect = lower value 0.909 | S. cerevisiae deletion strains, locus YOR061W, strain CKA2, stronger effect = lower value 0.937 | S. cerevisiae deletion strains, locus YOR119C, strain RIO1, stronger effect = lower value 0.951 | S. cerevisiae deletion strains, locus YOR231W, strain MKK1, stronger effect = lower value 0.904 | S. cerevisiae deletion strains, locus YOR329C, strain SCD5, stronger effect = lower value 0.98 | S. cerevisiae deletion strains, locus YPL031C, strain PHO85, stronger effect = lower value 0.93 | S. cerevisiae deletion strains, locus YPL153C, strain RAD53, stronger effect = lower value 0.919 | S. cerevisiae deletion strains, locus YPL204W, strain HRR25, stronger effect = lower value 0.915 | S. cerevisiae deletion strains, locus YPL209C, strain IPL1, stronger effect = lower value 0.981 | S. cerevisiae deletion strains, locus YPL256C, strain CLN2, stronger effect = lower value 0.877 | S. cerevisiae deletion strains, locus YPR025C, strain CCL1, stronger effect = lower value 0.983 | S. cerevisiae deletion strains, locus YPR106W, strain ISR1, stronger effect = lower value 0.961 | S. cerevisiae deletion strains, locus YPR111W, strain DBF20, stronger effect = lower value 0.95 | S. cerevisiae deletion strains, strain NNK1, stronger effect = lower value 0.965 | S. cerevisiae deletion strains, strain TSCII, stronger effect = lower value 0.965
